Data published in PubChem BioAssay AID1240 (Sanford-Burnham Center for Chemical Genomics, 2008).
Hit rate of the full screen: of about 50,000 compounds, about 800 (1.6%) showed an effect of 50% or more. The list comes from a sample in which strong results are over-represented; it also holds similar structures and randomly drawn compounds.

biological target: Bcl-2-like protein 10 (Homo sapiens) (UniProt Q9HD36); test: Phenotype converters, Bcl-B/TR3 peptide binding displacement, primary biochemical FP (AID 1240); conditions: GST-Bcl-B / FITC-TR3 peptide fluorescence polarization; stronger effect = higher value; compound at 3.75 mg/L;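 note: 0% = Bcl-B with tracer peptide and DMSO and 100% = tracer peptide lacking Bcl-B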
Sequence (Q9HD36 whole entry, looked up): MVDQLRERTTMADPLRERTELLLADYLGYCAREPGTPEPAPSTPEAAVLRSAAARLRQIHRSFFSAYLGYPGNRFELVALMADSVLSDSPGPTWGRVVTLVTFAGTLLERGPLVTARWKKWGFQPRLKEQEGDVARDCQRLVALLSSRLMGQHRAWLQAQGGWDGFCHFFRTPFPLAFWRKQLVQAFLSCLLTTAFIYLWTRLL

Question: `COc1ccc(-c2nc3cc(N)ccc3o2)cc1OC` was tested. Which displacement did it give?
Answer: 2.7%

Question: `CC(=O)c1ccc2c3c(onc13)-c1ccccc1C2=O` was tested. Which displacement did it give?
Answer: 2.4%

Question: For `COc1ccc(C2=N/C(=C\N(C)C)C(=O)O2)cc1`, which displacement is on record?
Answer: -9%

Question: With `CC(C)(C)c1cc(/C=N/Nc2nnc3c(n2)[nH]c2ccccc23)cc(C(C)(C)C)c1O` as the compound, how does the displacement read?
Answer: 4.8%

Question: For `COc1cc(/C=C2\NC(=S)NC2=O)ccc1Oc1ccc([N+](=O)[O-])cn1`, which displacement is on record?
Answer: 8.2%

Question: For `O=C1c2ccccc2C(=O)C1C1=CC(c2ccccc2)C(c2ccccc2)N=N1` (centres undefined), which displacement is on record?
Answer: -10%

Question: With `O=C1/C(=C/c2ccc(Cl)cc2Cl)SC(=S)N1C1CCS(=O)(=O)C1` (centres undefined) as the compound, how does the displacement read?
Answer: 7.1%

Question: With `O=C(CSc1nc2sc3c(c2c(=O)[nH]1)CCCC3)NCc1ccco1` as the compound, how does the displacement read?
Answer: 59.8%

Question: `COc1ccc(C(=O)CC(Nc2ccc([N+](=O)[O-])cc2)c2ccc(Cl)cc2)cc1` (centres undefined) was tested. Which displacement did it give?
Answer: -4.2%

Question: With `O=C(Cn1cc(C=C2C(=O)NC(=S)NC2=O)c2ccccc21)Nc1ccccc1` as the compound, how does the displacement read?
Answer: 130%

Question: Which displacement does the source give for `O=C1c2ccc(Oc3ccc4c(c3)C(=O)N(Cc3cccnc3)C4=O)cc2C(=O)N1Cc1cccnc1` here?
Answer: -7%

Question: For `O=C(Nc1ccc2nn(-c3ccc(F)cc3)nc2c1)c1ccc(-c2ccc([N+](=O)[O-])cc2)o1`, which displacement is on record?
Answer: 8.2%

Question: Which displacement does the source give for `CCC(Oc1ccccc1)C(=O)NC(C)c1ccccc1` (centres undefined) here?
Answer: -18.9%

Question: For `Cc1ccc(N=Cc2c(O)c([N+](=O)[O-])cc3oc4c(c23)CCCC4)cc1C`, which displacement is on record?
Answer: -1.4%

Question: `O=C(Nc1ccc(Cl)c(Cl)c1)c1cc2ccccc2o1` was tested. Which displacement did it give?
Answer: 2.9%

Question: `COc1ccc(/C=c2\sc3n(c2=O)C(c2ccc(OC)cc2)C(C(=O)OC(C)C)=C(C)N=3)cc1` (centres undefined) was tested. Which displacement did it give?
Answer: 10%

Question: `CCOC(=O)C1=C(O)/C(=C/c2ccc(F)cc2)SC1=Nc1ccccc1` was tested. Which displacement did it give?
Answer: -10.3%

Question: For `COC(=O)Cn1cc(/C=C2\C(=O)NC(=O)N(c3cc(C)cc(C)c3)C2=O)c2ccccc21`, which displacement is on record?
Answer: -4.6%

Question: For `Cc1cc(/C=C2\C(=O)NC(=O)N(c3ccc4c(c3)OCO4)C2=O)c(C)n1-c1cccc([N+](=O)[O-])c1`, which displacement is on record?
Answer: 52.7%

Question: How did the displacement turn out when `O=C(NC(=S)Nc1ccc(-c2nc3ncccc3o2)cc1)c1ccco1` was run?
Answer: 112%

Question: Which displacement does the source give for `CCN(Cc1ccccc1)C(=O)c1ccccc1[N+](=O)[O-]` here?
Answer: -11.3%

Question: With `O=C1c2ccccc2C(=O)c2c(NC(=O)C3CC4CCC3C4)cccc21` (centres undefined) as the compound, how does the displacement read?
Answer: -7.7%

Question: How did the displacement turn out when `N#C/C(=C/c1ccc(Sc2ccccc2)o1)C(=O)Nc1ccccc1` was run?
Answer: -22.8%

Question: `O=C(c1nn2c(C(F)(F)F)cc(-c3ccccc3)nc2c1Cl)N1CCCC1` was tested. Which displacement did it give?
Answer: 22.7%

Question: Which displacement does the source give for `O=C(N/N=C/c1cccs1)C(=O)NC1CCCCC1` here?
Answer: 7.6%

Question: Which displacement does the source give for `CCOc1ccc(C(=O)Nc2cccc(-c3nc4cc(C)ccc4o3)c2C)cc1` here?
Answer: 17.4%

Question: For `CC(C)CN1C(=O)/C(=C/c2cn(-c3ccccc3)nc2-c2cccs2)SC1=S`, which displacement is on record?
Answer: 34.6%

Question: With `O=C1NC(=O)c2ccc3c4c(ccc1c24)CC3` as the compound, how does the displacement read?
Answer: 55.5%

Question: `COc1ccc(Br)cc1C(=O)Nc1cccc(-c2nc3cc(C)ccc3o2)c1C` was tested. Which displacement did it give?
Answer: 20.2%

Question: `CC(C)c1ccc(/C=C2\SC(=S)N(Cc3ccccc3)C2=O)cc1` was tested. Which displacement did it give?
Answer: 2.6%

Question: With `O=c1c2c3c(sc2[nH]c(=S)n1-c1ccccc1)-c1ccccc1CC3` as the compound, how does the displacement read?
Answer: 102%

Question: How did the displacement turn out when `O=C(Nc1cc([N+](=O)[O-])ccc1Cl)c1cc(-c2ccc(Cl)cc2)nc2ccccc12` was run?
Answer: 13.6%

Question: How did the displacement turn out when `COc1cc(/C=C2/C(=O)NC(=O)N(c3cccc(C)c3)C2=O)ccc1OCC(=O)O` was run?
Answer: -14.8%

Question: `COc1ccc2nc(NC(=O)COc3ccc(Cl)cc3)sc2c1` was tested. Which displacement did it give?
Answer: 14.5%

Question: `COc1ccc(N2C(=O)/C(=C\C(Br)=C\c3ccccc3)SC2=S)cc1` was tested. Which displacement did it give?
Answer: 5.6%

Question: Which displacement does the source give for `CC(=O)c1ccc(NC(=O)c2ccc3c(c2)C(=O)N(c2ccc(C)c(C)c2)C3=O)cc1` here?
Answer: 8.9%

Question: `O=C1NC(=Nc2cccnc2)S/C1=C\c1ccc(Br)cc1` was tested. Which displacement did it give?
Answer: 12.1%

Question: With `O=c1/c(=C\c2ccc(OCc3ccc([N+](=O)[O-])cc3)cc2)sc2nc3ccccc3n12` as the compound, how does the displacement read?
Answer: 4.5%

Question: For `Cc1ccc(N2C(=O)Cn3c2nc2c3c(=O)n(C)c(=O)n2C)cc1Cl`, which displacement is on record?
Answer: -12.5%

Question: With `CC(=O)NC1=NC(=O)/C(=C\c2ccc(-c3ccc(C(=O)O)cc3)o2)S1` as the compound, how does the displacement read?
Answer: -27%

Question: Which displacement does the source give for `CCc1ccccc1OCCCNC(C)(C)C` here?
Answer: 1.5%

Question: How did the displacement turn out when `COc1cccc(C(=O)Nc2ccc(Cl)c(-c3nc4cc(Cl)ccc4o3)c2)c1` was run?
Answer: 105%

Question: Which displacement does the source give for `Cc1ccc(N2C(=O)NC(=O)/C(=C\c3ccsc3)C2=O)cc1` here?
Answer: 66.1%

Question: How did the displacement turn out when `CC1=C(C#N)c2nc(N)c(C#N)c(C)c2/C1=C\c1cc([N+](=O)[O-])ccc1Cl` was run?
Answer: 0.6%

Question: Which displacement does the source give for `CCC(=O)Nc1ccc(O)c(-c2nc3cc(C)c(C)cc3o2)c1` here?
Answer: -7%

Question: Which displacement does the source give for `CCOC(=O)CSc1nnc2c3ccccc3n(CC)c2n1` here?
Answer: -10.4%

Question: Which displacement does the source give for `CCOC(=O)C(C(C)=O)c1cc(NS(=O)(=O)c2ccc(C)cc2)c2ccccc2c1NS(=O)(=O)c1ccc(C)cc1` (centres undefined) here?
Answer: 78.8%

Question: For `COc1ccc(-c2ccc(/C=C3/C(=O)NC(=O)N(c4ccccc4)C3=O)o2)c([N+](=O)[O-])c1`, which displacement is on record?
Answer: 78.3%

Question: Which displacement does the source give for `O=C(c1cccc(F)c1)N1CCN(c2ccc(F)cc2)CC1` here?
Answer: -11.6%

Question: `Cc1cc(N2C(=O)NC(=O)/C(=C\c3cn(C)c4ccccc34)C2=O)ccc1Br` was tested. Which displacement did it give?
Answer: 126%

Question: How did the displacement turn out when `CC1CCCN(Cc2c(O)ccc3cc(-c4nc5ccccc5[nH]4)c(=O)oc23)C1` (centres undefined) was run?
Answer: 106%

Question: `COc1ccc(C2=C/C(=C\c3ccc(OC)c([N+](=O)[O-])c3)C(=O)O2)cc1` was tested. Which displacement did it give?
Answer: 2.7%

Question: For `CCOC(=O)C1=C(N)Oc2ccc3ccccc3c2C1c1ccc(Cl)cc1` (centres undefined), which displacement is on record?
Answer: -10.4%

Question: `C=CCN1C(=O)/C(=C\c2ccccc2OCc2ccc(Cl)cc2)SC1=S` was tested. Which displacement did it give?
Answer: 23.3%
